Assay outcomes: PubChem BioAssay, National Center for Advancing Translational Sciences (NCATS)
Shown is part of a subset that was picked to be rich in hits.
CHX counter: counter-screen hit for Shiga toxin inhibitors, cycloheximide | max response, % | cell reporter, cycloheximide protein synthesis inhibition counterscreen | hit rate 12% among 300,000 | AID 2314; in the data active = max response mostly above about 13%, no sharp cut-off; inactive = mostly below about 14%; note: read at 38.3 µM for the half of the compounds with a filed dose
AMA1 RON2 block: disrupts binding of P. falciparum AMA1 to RON2 | Potency, µM (series often up to 58.2 µM), most hits filed as inhibitors | hit rate 0.2% among 360,000 | AlphaScreen AMA1-biotinylated RON2 peptide binding; active = well fitted inhibition curve with a large enough effect; inconclusive = small, poorly fitted or top-dose-only effect; inactive = no such curve, though single readings can be large or run the other way; note: nearly all actives have a fitted effect of over 45% in size
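AMA1 (3D7) with his tag at 25 nM final met compounds first, then biotinylated RON2 peptide at 25 nM; detection used donor plus acceptor beads, 10 µg/mL apiece, read by AlphaScreen after 30 min at room temperature.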
Marburg entry inh: blocks Marburg virus binding to or entry into cells; Potency, µM (titrated, usually from 37.8 µM), actives largely listed as inhibitors; Marburg virus pseudotyped entry inhibition, cell reporter; hit rate 1.8% among 300,000; calls by dose curve; tested in HEK293 cells
LASV entry inh: blocks Lassa virus binding to or entry into cells. Lassa virus pseudotype entry inhibition, cell reporter. hit rate 1.2% among 300,000. AID 540256. Potency, µM (titrated, usually from 37.9 µM), usual class: inhibitors; calls by dose curve; tested in HEK293 cells; note: nearly all actives have a fitted effect of over 50% in size
Shiga inhibitor: Shiga toxin inhibition; Vero cells, Shiga toxin protein synthesis inhibition reporter; inhibition, % at 38.7 µM; hit rate 9.2% among 290,000; in the data active = inhibition mostly above about 28%, no sharp cut-off; inactive = mostly below about 43%
Hits are given with their value.

How did CCCOc1ccc(-c2nnc(-c3ccncc3)o2)cc1 do in these assays?
CHX counter: 21; AMA1 RON2 block: inactive; Marburg entry inh: inactive; LASV entry inh: inactive; Shiga inhibitor: 84

What do the screens show for `O=C(/C=C/NNC(=O)c1ccccc1)c1ccc([N+](=O)[O-])cc1`?
CHX counter: 38; AMA1 RON2 block: inactive; Marburg entry inh: inconclusive; Shiga inhibitor: 87

How did Cc1c(Cl)cccc1NC(=O)c1ccc2nc(C(C)C)oc2c1 do in these assays?
LASV entry inh: inactive

Results for Cc1nn(Cc2ccccc2)c(C)c1CCC(=O)O ?
CHX counter: inactive; AMA1 RON2 block: inactive; Marburg entry inh: inactive; LASV entry inh: inactive; Shiga inhibitor: inactive

How did CC1(OC(=O)c2cnc3ccccc3n2)C(=O)C=C2C=C3CCCN3C=C2C1=O (stereo not drawn) do in these assays?
Marburg entry inh: inactive

What do the screens show for `COc1cc2c(cc1NC(=O)C(C)Sc1nc3ccccc3n1C)oc1ccccc12` (stereo not drawn)?
CHX counter: inactive; AMA1 RON2 block: inactive; Marburg entry inh: inactive; LASV entry inh: inactive; Shiga inhibitor: inactive

What do the screens show for `CCn1c2ccc(C)cc2c2n[nH]c(=S)nc21`?
CHX counter: inactive; AMA1 RON2 block: inactive; Marburg entry inh: inconclusive; LASV entry inh: inconclusive

How did CC(=O)c1cccc(NC(=O)CSc2nnc3ccc(-c4ccc(Br)cc4)nn23)c1 do in these assays?
LASV entry inh: inactive

How did Cc1ccc(NC2c3ccccc3C(=O)N2c2cccnc2)cc1 (stereo not drawn) do in these assays?
CHX counter: inactive; AMA1 RON2 block: inactive; Marburg entry inh: inactive; LASV entry inh: inactive; Shiga inhibitor: inactive

Results for COc1ccc(OC)c(-c2oc3ccccc3c(=O)c2O)c1 ?
CHX counter: inactive; AMA1 RON2 block: inactive; Marburg entry inh: inactive; LASV entry inh: inactive; Shiga inhibitor: inactive

Results for Cc1cc(C(=O)OCC(=O)NC2(C#N)CCCCC2)c(C)o1 ?
AMA1 RON2 block: inactive

Results for C/C(CC(=O)Nc1ccc([N+](=O)[O-])cc1)=N/NC(=O)C1CC12CCC2 (stereo not drawn) ?
CHX counter: inactive; AMA1 RON2 block: inactive; Marburg entry inh: inactive; LASV entry inh: inactive; Shiga inhibitor: inactive

What do the screens show for `O=C(OCc1nc2ccccc2c(=O)[nH]1)c1cccs1`?
CHX counter: 19; AMA1 RON2 block: inactive; Marburg entry inh: inactive; LASV entry inh: inactive; Shiga inhibitor: inactive

What do the screens show for `Cc1ccccc1CC(=O)Nc1cc(C(C)(C)C)on1`?
CHX counter: 9.7; AMA1 RON2 block: inactive; Marburg entry inh: inactive; LASV entry inh: inactive; Shiga inhibitor: inactive

How did COC(=O)C1CCN(C(=O)CCCOc2ccccc2)CC1 do in these assays?
CHX counter: 20.4; AMA1 RON2 block: inactive; Marburg entry inh: inactive; LASV entry inh: inactive; Shiga inhibitor: 42.5

Results for CCc1n[n+](CC(=O)c2ccccc2)c(N)s1 ?
CHX counter: 22; AMA1 RON2 block: inactive; Marburg entry inh: inconclusive; LASV entry inh: 7.9µM; Shiga inhibitor: inactive

How did CCC[C@H]1CN(Cc2ccccc2)C(=O)[C@H]1CC(=O)NC do in these assays?
LASV entry inh: inactive

How did COc1ccc(/C=N/Nc2ccc([N+](=O)[O-])cc2)cc1O do in these assays?
CHX counter: 26.2; AMA1 RON2 block: inactive; Marburg entry inh: inactive; LASV entry inh: inconclusive; Shiga inhibitor: 80.1

Results for O=C(Nc1cc(F)ccc1F)C1COc2ccccc2C1 (stereo not drawn) ?
LASV entry inh: inactive

Results for CC(=O)Nc1ccc(S(=O)(=O)N2CCC(C(N)=O)(N3CCCCC3)CC2)cc1 ?
CHX counter: inactive; AMA1 RON2 block: inactive; Marburg entry inh: inactive; Shiga inhibitor: inactive

How did COc1ccc(NC(=S)NC(=O)/C=C/c2ccco2)cc1 do in these assays?
CHX counter: 43; AMA1 RON2 block: inactive; Marburg entry inh: inactive; LASV entry inh: inactive; Shiga inhibitor: 101

What do the screens show for `O=C(NCc1ccco1)c1ccc([N+](=O)[O-])o1`?
CHX counter: 12; AMA1 RON2 block: inactive; Marburg entry inh: inactive; LASV entry inh: inactive; Shiga inhibitor: inactive

Results for N#C/C(=C\c1ccc[nH]1)C(=O)Nc1ccccc1Cl ?
CHX counter: 33; AMA1 RON2 block: inactive; Marburg entry inh: inactive; LASV entry inh: inactive; Shiga inhibitor: 61

Results for Cc1cccc(C(=O)N/N=C/c2ccc(OC3CSC3)cc2)c1 ?
CHX counter: 24.0; AMA1 RON2 block: inactive; Marburg entry inh: inactive; LASV entry inh: inactive; Shiga inhibitor: inactive
